KCNQ2 block: KCNQ2 (rat) channel inhibition; O88943; CHO-K1 KCNQ2, FluxOR thallium flux, 20 min; stronger effect = lower value; B-score at 10 µM; actives 1.1% (n = 310,000); AID 2156;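 active = fluorescence ratio B-score at most minus 3 library SDs, with starting brightness B-score within 2 library SDs, cut at about -5.5 in these data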
KCNQ2 enhance: KCNQ2 (rat) channel potentiation; O88943; CHO-K1 KCNQ2, FluxOR thallium flux fluorescence; stronger effect = higher value; B-score at 10 µM; actives 0.54% (n = 310,000); AID 2239;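 active = fluorescence ratio B-score at least 3 SD of library B-scores, with initial fluorescence B-score within 3 of them, cut at about 5.3 in these data; same plate scores as AID 2156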;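 also: B-score of peak minus minimum over baseline fluorescence ratio after K+ and Tl+ stimulus; positive B-score means potentiation of KCNQ2 with more thallium influx and brighter signal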
Kir21 confirm: confirmation of mouse Kir2.1 potassium channel inhibitors; shares compounds with KCNQ2 enhance; Kir2.1-expressing cells, FluxOR thallium flux fluorescence; stronger effect = lower value; Tl flux remaining, % of negative control (stronger effect = lower value), % at 10 µM; actives 41% (n = 2,300);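 active = Primary-screen hit whose thallium flux fell at least 3 control SD below untreated wells in both duplicates, with normal baseline fluorescence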
HEK293 ctr: counter-screen for Kir2.1 inhibitors: effect in parental HEK293 cells | shares compounds with KCNQ2 enhance | FluxOR thallium flux fluorescence; 0% = unstimulated blank wells | FluxOR signal as % of negative control (100 = no effect), % at 10 µM | actives 19% (n = 2,300) | AID 2105;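 active = dye signal at least 3 control SD above or below untreated wells in both duplicates, raw fluorescence within 3, either direction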;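 also: percent is based on the flux ratio of peak minus minimum fluorescence over baseline F0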
CHO-K1 Tl ctr: parental CHO-K1 activity in KCNQ2 potentiator counter-screen; activity increase over 3SD of controls, % at 10 µM; shares compounds with KCNQ2 enhance; actives 43% (n = 1,200); parental CHO-K1 cells, FluxOR thallium flux fluorescence; zero = vehicle mean+3SD, 100% = vehicle-minus-blank window; AID 2282;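 active = signal rise of at least 3 SD above the untreated control mean, in both duplicate wells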;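 also: counter screen of KCNQ2 potentiator hits so any rise reflects channel-independent effects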
KCNQ1 sel pot: human KCNQ1 counter-target activity of KCNQ2 potentiators. actives 28% (n = 1,200). shares compounds with KCNQ2 enhance. AID 2283. activation over 3SD threshold, % at 10 µM. CHO KCNQ1 stable, FluxOR thallium flux fluorescence; beyond 3SD, as % of vehicle-control signal;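 active = fluorescence ratio rise of at least 3 SD of vehicle wells above their mean, in both replicate wells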
KCNQ2 pot confirm: rat KCNQ2 channel potentiator confirmation. shares compounds with KCNQ2 enhance. CHO-KCNQ2 cells, FluxOR thallium flux fluorescence. potentiation, less the hit threshold, % at 10 µM. actives 68% (n = 1,200). AID 2287;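 active = fluorescence ratio rising 3 SD or more over the vehicle control mean in both replicates, plus primary screen hit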;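 also: peak minus minimum thallium fluorescence divided by baseline after K/Tl stimulus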
Kir21 spec: mouse Kir2.1 off-target activity of KCNQ2 potentiators. shares compounds with KCNQ2 enhance. HEK293 Kir2.1, FluxOR thallium flux fluorescence. activity over 3SD threshold, % at 10 µM. actives 2% (n = 1,200). AID 2345;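 active = fluorescence ratio rise of at least 3 SD above the vehicle-control mean, seen in both replicates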
KCNQ2 W236L pot: KCNQ2 potentiators acting on retigabine-insensitive rat KCNQ2 W236L mutant. shares compounds with KCNQ2 enhance. CHO KCNQ2-W236L, automated patch clamp current. current increase over 3SD of negative controls (%), stronger effect = higher value, % at 25 µM. actives 10% (n = 940);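 active = current increase at least 3 SD of the untreated controls above them in both duplicate recordings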
Target sequence (O88943 whole entry W236L, looked up): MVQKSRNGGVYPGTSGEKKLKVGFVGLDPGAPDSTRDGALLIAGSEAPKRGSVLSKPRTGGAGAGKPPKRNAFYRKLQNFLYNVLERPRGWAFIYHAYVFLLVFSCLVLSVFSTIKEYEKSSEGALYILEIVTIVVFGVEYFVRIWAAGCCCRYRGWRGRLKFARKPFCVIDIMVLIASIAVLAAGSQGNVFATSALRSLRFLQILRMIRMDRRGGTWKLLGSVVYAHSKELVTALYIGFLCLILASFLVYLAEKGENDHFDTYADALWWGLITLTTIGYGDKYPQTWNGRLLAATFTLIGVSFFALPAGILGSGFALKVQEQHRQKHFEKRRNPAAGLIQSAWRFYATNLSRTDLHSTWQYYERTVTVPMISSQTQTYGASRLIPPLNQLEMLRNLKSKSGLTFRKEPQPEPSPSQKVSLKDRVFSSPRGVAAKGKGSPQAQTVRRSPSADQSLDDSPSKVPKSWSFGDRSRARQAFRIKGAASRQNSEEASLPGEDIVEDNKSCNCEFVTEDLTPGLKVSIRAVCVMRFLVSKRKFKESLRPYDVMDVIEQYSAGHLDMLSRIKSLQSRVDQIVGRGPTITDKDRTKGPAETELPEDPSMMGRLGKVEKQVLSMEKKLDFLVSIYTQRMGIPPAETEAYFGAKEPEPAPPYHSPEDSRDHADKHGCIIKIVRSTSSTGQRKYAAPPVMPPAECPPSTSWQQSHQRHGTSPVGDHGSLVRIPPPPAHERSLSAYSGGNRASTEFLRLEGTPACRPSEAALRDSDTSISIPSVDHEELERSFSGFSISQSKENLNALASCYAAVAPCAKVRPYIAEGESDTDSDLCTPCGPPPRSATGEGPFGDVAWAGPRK
Of the large screens only hits and unclear results are named; the others gave an inactive call (follow-up assays come after a bar, where shown). Compounds with a hit are over-represented: about 1.6% of the library has one in this group of screens.

COc1cccc2sc(Nc3nnc(-c4cccs4)o3)nc12	KCNQ2 enhance 10 | Kir21 confirm inactive | HEK293 ctr 350% | CHO-K1 Tl ctr 80 | KCNQ1 sel pot inactive | KCNQ2 pot confirm 50 | Kir21 spec inactive | KCNQ2 W236L pot inactive
O=C(NCCc1ccccc1Cl)c1cc(COc2ccc(F)cc2F)on1	none (no result: KCNQ2 enhance)
Oc1c(Br)cc(Br)cc1C=Nc1ccc2[nH]ncc2c1	KCNQ2 enhance 14.1 | Kir21 confirm inactive | HEK293 ctr inactive | CHO-K1 Tl ctr 11.3 | KCNQ1 sel pot inactive | KCNQ2 pot confirm 19.7 | Kir21 spec inactive | KCNQ2 W236L pot 10.3%
CCCCc1ccc(NC(=O)C2CCCC2)cc1	KCNQ2 enhance 7 | Kir21 confirm inactive | HEK293 ctr inactive | CHO-K1 Tl ctr 109 | KCNQ1 sel pot inactive | KCNQ2 pot confirm inactive | Kir21 spec inactive | KCNQ2 W236L pot inactive
O=C(Nc1cnccc1C(F)(F)F)NC1CCCCC1	none
CCCSc1sc(C(=O)OC)c(-c2cccs2)c1C#N	none (no result: KCNQ2 enhance)
COc1ccc(/C=C/C2=Nc3ccccc3NC(C)(C)C2)cc1OC	none
Cc1cccc(CSCCNC(=O)COc2ccc(Cl)cc2)c1	none (no result: KCNQ2 enhance)
Cc1cc(C)c(NC(=O)C2CC3CCC2C3)c(C)c1 (stereo not drawn)	KCNQ2 enhance 27.5 | Kir21 confirm inactive | HEK293 ctr inactive | CHO-K1 Tl ctr inactive | KCNQ1 sel pot inactive | KCNQ2 pot confirm 112.3 | Kir21 spec inactive | KCNQ2 W236L pot inactive
CC1CCN(C(=O)C2CCCN(S(=O)(=O)c3ccc4c(c3)CC(C)N4C(=O)C3CC3)C2)CC1 (stereo not drawn)	none (no result: KCNQ2 enhance)
Cc1[nH]n(-c2ccccc2)c(=O)c1S(=O)(=O)c1ccccc1	none (no result: KCNQ2 enhance) | Kir21 confirm 28.5% | HEK293 ctr inactive
CCCOc1ccc(CCC(=O)N/N=C/c2ccco2)cc1	none
CCNC(=S)Nc1nc2c(cc1C(=O)OCC)CCCC2	KCNQ2 enhance 5.49 | Kir21 confirm inactive | HEK293 ctr 147.5% | CHO-K1 Tl ctr 7.6 | KCNQ1 sel pot inactive | KCNQ2 pot confirm inactive | Kir21 spec inactive | KCNQ2 W236L pot inactive
O=C(CNCc1ccccc1)Nc1ccccc1-c1ccccc1	none (no result: KCNQ2 enhance)
CC(NC(=O)c1cc2ccccc2oc1=O)c1ccccc1 (stereo not drawn)	none
COc1cccc(N2CCN(C(=O)CN(c3cc(C)cc(C)c3)S(=O)(=O)c3c(C)noc3C)CC2)c1	none (no result: KCNQ2 enhance)
Nc1ccc(C(=O)NCCCSc2ccccc2)cc1[N+](=O)[O-]	none (no result: KCNQ2 enhance)
CCCCCOc1ccc(CSC(=N)N)cc1[N+](=O)[O-]	none (no result: KCNQ2 enhance) | Kir21 confirm 29.0% | HEK293 ctr inactive
Cc1ccccc1Cn1nc(C)c(NC(=O)c2ccccc2)c1C	none | Kir21 confirm inactive | HEK293 ctr inactive
Cc1ccc(SCc2cc(-c3ccc(Cl)cc3)on2)cc1	none (no result: KCNQ2 enhance)
CCOC(=O)N1CCC(c2cc(=O)n3[nH]cc(C(=O)OC)c3n2)CC1	none (no result: KCNQ2 enhance)
COC(=O)c1ccc(COc2c(F)c(F)cc(F)c2F)o1	none (no result: KCNQ2 enhance)
COc1ccc(Oc2ccc(-c3ccn[nH]3)cc2)cc1	none (no result: KCNQ2 enhance)
Cc1ccc(-c2nc3c4ccccc4ccn3c2CN2CCCCC2)cc1	none (no result: KCNQ2 enhance)
COc1ccc(CN2CCC(C)CC2)cc1OCc1ccccc1	none
CCCOC(=O)c1ccc(Oc2c(-c3ccc(OCC)cc3O)n[nH]c2C)cc1	none (no result: KCNQ2 enhance)
Cc1ccc(N=C(NO)c2cnccc2C(F)(F)F)c(C)c1	KCNQ2 enhance 7.4 | Kir21 confirm inactive | HEK293 ctr inactive | CHO-K1 Tl ctr inactive | KCNQ1 sel pot inactive | KCNQ2 pot confirm inactive | Kir21 spec inactive
O=C(NCC(c1ccco1)N1CCCC1)c1ccc(S(=O)(=O)Nc2ccccc2F)cc1 (stereo not drawn)	none
COc1cccc(NC(=O)N2CCCC2C(=O)NC2CCCC2)c1 (stereo not drawn)	none
CCCN(C(=O)COC(=O)CNC(=O)c1ccc2ccccc2c1)c1c(N)n(Cc2ccccc2)c(=O)[nH]c1=O	none
O=C(NCc1csc2ccc(Cl)cc12)Nc1ccccc1	none (no result: KCNQ2 enhance)
CC12CCC(C(=O)Nc3cccc4ccccc34)(C1Br)C2(C)C (stereo not drawn)	KCNQ2 enhance 10.3 | Kir21 confirm inactive | HEK293 ctr inactive | CHO-K1 Tl ctr 1.5 | KCNQ1 sel pot inactive | KCNQ2 pot confirm 48.5 | Kir21 spec inactive | KCNQ2 W236L pot inactive
Cn1c(CNC(=O)c2ccc(Cl)cc2)nnc1SCC(=O)NC1CCCC1	none
CC1CCC(NC(=O)CNC(=O)c2cccs2)CC1 (stereo not drawn)	none
CN(C)CCCN1c2ccccc2Sc2ccc(Cl)cc21	none | Kir21 confirm 28% | HEK293 ctr inactive
COc1ccc(C(=O)CC(=O)C(=O)Nc2ccc(Cl)cc2)cc1	none (no result: KCNQ2 enhance)
COc1ccc(-c2cc(C(=O)Nc3ccc(C(N)=O)cc3)c3ccccc3n2)cc1OC	none (no result: KCNQ2 enhance)
C#CCn1c(=NC(=O)CSC(C)=O)sc2cc(F)ccc21	KCNQ2 enhance 20 | Kir21 confirm inactive | HEK293 ctr inactive | CHO-K1 Tl ctr inactive | KCNQ1 sel pot inactive | KCNQ2 pot confirm 62 | Kir21 spec inactive | KCNQ2 W236L pot 36%
Cc1ccc(C(CNS(=O)(=O)c2ccc(Cl)cc2)N2CCN(C)CC2)cc1 (stereo not drawn)	none (no result: KCNQ2 enhance)
COC(=O)c1c(NC(=O)CCNCc2ccco2)sc2c1CCC2	none | Kir21 confirm 18% | HEK293 ctr inactive
Cc1ccc(C(C(=O)NC2CCCCC2)N(CC2CCCO2)C(=O)CNC(=O)c2cccs2)cc1 (stereo not drawn)	none (no result: KCNQ2 enhance)
CSC(=S)N/N=C/c1ccc(Br)cc1	KCNQ2 enhance 7.1 | Kir21 confirm inactive | HEK293 ctr 254% | CHO-K1 Tl ctr inactive | KCNQ1 sel pot 39 | KCNQ2 pot confirm inactive | Kir21 spec inactive
Cc1ccc(Nc2nc(-c3cccs3)cs2)nc1	none | Kir21 confirm inactive | HEK293 ctr inactive
Fc1cccc(/C=N/Nc2ccc3ccccc3n2)c1	KCNQ2 enhance 12.5 | Kir21 confirm inactive | HEK293 ctr inactive | CHO-K1 Tl ctr inactive | KCNQ1 sel pot inactive | KCNQ2 pot confirm inactive | Kir21 spec inactive
CCc1nc2ccccc2c(C(=O)Nc2cccc(C)c2)c1C	none (no result: KCNQ2 enhance)
CC1=CC(C)(C)N(C(=O)CCl)c2cc(C)ccc21	none (no result: KCNQ2 enhance)
CC(C)(C)c1ccc(OCC(=O)NCc2ccco2)c(Br)c1	KCNQ2 enhance 5.4 | Kir21 confirm inactive | HEK293 ctr inactive | CHO-K1 Tl ctr inactive | KCNQ1 sel pot inactive | KCNQ2 pot confirm 4.0 | Kir21 spec inactive | KCNQ2 W236L pot inactive
